Laboratory results published in PubChem BioAssay (NCATS).
Records with an inconclusive call do not appear. Unmarked numbers belong to inactive results. Activity calls are given as the source filed them. Calls come from the whole dose curve; as a rule, active = well fitted curve in the direction sought with a large enough effect; inconclusive = small, poorly fitted or top-dose-only effect, or another doubt; inactive = no such curve, though single readings can be large or run the other way.
% is set by controls: 0 for no effect and ±100 for the full control effect.

These compounds were tested against Ferritin light chain (Equus caballus) (UniProt P02791) (assay: qHTS Validation Assay for Identification of Novel General Anesthetics (AID 2323)). Details: horse apoferritin, anesthetic-site fluorescent probe displacement; series mostly up to 76.9 µM; activity change, negative = inhibition: at the top concentration.
Sequence of Ferritin light chain (Equus caballus) (P02791 2-175 limits assumed): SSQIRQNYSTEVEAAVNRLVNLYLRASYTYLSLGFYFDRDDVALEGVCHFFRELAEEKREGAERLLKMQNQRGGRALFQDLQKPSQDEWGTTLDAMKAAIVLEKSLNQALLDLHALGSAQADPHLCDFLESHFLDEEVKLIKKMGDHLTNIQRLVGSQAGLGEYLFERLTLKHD
Description: Source: NIH Chemical Genomics Center [NCGC]
Assay Submitter: Roderic Eckenhoff, University of Pennsylvania
Screening Center PI: Christopher P. Austin, NIH
Probe Development: NIH Chemical Genomics Center [NCGC]
Anesthetic development has remained a largely empirical process. There are growing concerns about the cognitive effects of known general anesthetics and acceleration of the onset of neurodegenerative disease. The compounds' toxicity and multiple specific binding targets in the mammalian brain [4] has made them less attractive as drug leads. In this assay, a GABAergic mimetic model system, apoferritin and a profluorescent 1-aminoanthracene ligand (1-AMA), was used to construct a competitive binding assay for identification of novel general anesthetics. The assay was validated for 1-AMA using other known anesthetics, such as isoflurane (CID:3763) and propofol (CID: 4943), [6].
[1] S.L. Bianchi, T. Tran, C. Liu, S. Lin, Y. Li, J.M. Keller, R.G. Eckenhoff, and M.F. Eckenhoff, Brain and behavior changes in 12-month-old Tg2576 and nontransgenic mice exposed to anesthetics. Neurobiol Aging 29 (2008) 1002-10.
[2] Z. Xie, Y. Dong, U. Maeda, R.D. Moir, W. Xia, D.J. Culley, G. Crosby, and R.E. Tanzi, The inhalation anesthetic isoflurane induces a vicious cycle of apoptosis and amyloid beta-protein accumulation. J Neurosci 27 (2007) 1247-54.
[3] P. Honegger, and J.M. Matthieu, Selective toxicity of the general anesthetic propofol for GABAergic neurons in rat brain cell cultures. J Neurosci Res 45 (1996) 631-6.
[4] M.F. Eckenhoff, K. Chan, and R.G. Eckenhoff, Multiple specific binding targets for inhaled anesthetics in the mammalian brain. J Pharmacol Exp Ther 300 (2002) 172-9.
[5] C.A. Butts, J. Xi, G. Brannigan, A.A. Saad, S.P. Venkatachalan, R.A. Pearce, M.L. Klein, R.G. Eckenhoff, and I.J. Dmochowski, Identification of a fluorescent general anesthetic, 1-aminoanthracene. Proc Natl Acad Sci U S A 106 (2009) 6501-6.
[6] W.A. Lea, J. Xi, A. Jadhav, L. Lu, C.P. Austin, A. Simeonov, and R.G. Eckenhoff, A high-throughput approach for identification of novel general anesthetics. PLoS One 4 (2009) e7150.
Three uL of reagents (free 1-AMA (50% saturated solution of 1-aminoanthracene
in PBS) in columns 3, 4 as negative control and 1-AMA/apoferritin mixture (10 uM horse-spleen apoferritin in 50% saturated 1-aminoanthracene in PBS) in columns 1, 2, 5-48) was dispensed into 1536-well Greiner black assay plates. Compounds (23 nL) were transferred via Kalypsys pintool equipped with 1,536-pin array (10 nL slotted pins, V&P Scientific, San Diego, CA). Titration of the positive control, propofol, were delivered via pin transfer from separate control plates to the 2nd column of each assay plate. The starting concentration of the control, dissolved in DMSO, was at 160 mM, followed by two-fold dilution points in duplicate, for a total of 16 concentrations. The plates were incubated for 10 min at room temperature, and then read on an EnVision HTS multilabel reader (Perkin-Elmer, Waltham, MA) (end point read, 3 min/plate) using Fura2 BFP excitation filter (380 nm, bandwidth 10 nm) and fluorescein emission filter (535 nm, bandwidth 25 nm) set. A LANCE/DELFIA dichroic mirror with a cutoff wavelength at 400 nm was used to maximize signal accuracy and strength. Vehicle-only plates, with DMSO being pin-transferred to the entire column 5-48 compound area, were inserted uniformly at the beginning and the end of each library in order to monitor for and record any shifts in the background. Activity was computed as the normalized fluorescence response relative to free 1-AMA and 1-AMA/apoferritin complex values. Concentration-effect relationships were derived by using curve fitting algorithms developed in-house (http://ncgc.nih.gov/pub/openhts/). A four parameter Hill equation was fitted to the concentration-response data by minimizing the residual error between the modeled and observed responses.
For `Nc1c2c(nc3ccccc13)CCCC2`, the “activity change, negative = inhibition” value was 0.231%.
For `Nc1nnc(-c2cccc(Cl)c2Cl)c(N)n1`, the “activity change, negative = inhibition” value was -7.82%.
With `O=C(CCCN1CCC(O)(c2ccc(Cl)cc2)CC1)c1ccc(F)cc1` the “activity change, negative = inhibition” value was -10.7%.
With `CN1CCN2c3ccccc3Cc3ccccc3C2C1` (stereo not given) the “activity change, negative = inhibition” value was -11.7%.
In the case of `NC(=O)OCC(COC(N)=O)c1ccccc1`, the “activity change, negative = inhibition” value is reported as -11.5%.
For `NC(=O)NO`, the “activity change, negative = inhibition” value was -2.89%.
`COc1ccc(C2CNC(=O)C2)cc1OC1CCCC1` (stereo not given) was tested, and the “activity change, negative = inhibition” value was -2.06%.
With `NCCCCCC(=O)O` the “activity change, negative = inhibition” value was 21.3%.
`NC12CC3CC(CC(C3)C1)C2` was tested, and the “activity change, negative = inhibition” value was 3.62%.
In the case of `COc1ccc(CCN(C)CCCC(C#N)(c2ccc(OC)c(OC)c2)C(C)C)cc1OC` (stereo not given), the “activity change, negative = inhibition” value is reported as -19.6%.
With `Cn1c(=O)c2c(ncn2C)n(C)c1=O` the “activity change, negative = inhibition” value was -4.17%.
`Cn1c(=O)c2[nH]cnc2n(C)c1=O` was tested, and the “activity change, negative = inhibition” value was -1.87%.
With `O=C(c1ccc(F)cc1)C1CCN(CCn2c(=O)[nH]c3ccccc3c2=O)CC1` the “activity change, negative = inhibition” value was -20.5%.
With `CC[N+](CC)(CC)CCOc1cccc(OCC[N+](CC)(CC)CC)c1OCC[N+](CC)(CC)CC` the “activity change, negative = inhibition” value was -4.9%.
With `COc1ccc2[nH]cc(CCNC(C)=O)c2c1` the “activity change, negative = inhibition” value was -2.92%.
With `NCCS(=O)(=O)O` the “activity change, negative = inhibition” value was -2.26%.
In the case of `O=c1c(O)c(-c2ccc(O)c(O)c2)oc2cc(O)cc(O)c12`, the “activity change, negative = inhibition” value is reported as -8.68%.
With `CCCNCC(O)COc1ccccc1C(=O)CCc1ccccc1` (stereo not given) the “activity change, negative = inhibition” value was -16.3%.
In the case of `CC(C)NCC(O)c1ccc(O)c(O)c1` (stereo not given), the Potency is reported as “inactive”.
With `CC(C)NCC(O)COc1ccc(CCOCC2CC2)cc1` (stereo not given) the “activity change, negative = inhibition” value was -18.2%.
`NS(=O)(=O)c1cc2c(cc1Cl)NCNS2(=O)=O` was tested, and the “activity change, negative = inhibition” value was -2.59%.
For `O=c1[nH]cc(F)c(=O)[nH]1`, the “activity change, negative = inhibition” value was -3.86%.
For `CN1CCN(C2=Nc3cc(Cl)ccc3Nc3ccccc32)CC1`, the “activity change, negative = inhibition” value was -14.1%.
In the case of `NCCc1cnc[nH]1`, the “activity change, negative = inhibition” value is reported as -2.25%.
With `Fc1ccc([C@@H]2CCNC[C@H]2COc2ccc3c(c2)OCO3)cc1` the “activity change, negative = inhibition” value was -12%.
In the case of `CN1CCN(CCCN2c3ccccc3Sc3ccc(Cl)cc32)CC1`, the “activity change, negative = inhibition” value is reported as 6.17%.
In the case of `O=C(C1CCCCC1)N1CC(=O)N2CCc3ccccc3C2C1` (stereo not given), the “activity change, negative = inhibition” value is reported as -7.36%.
With `Nc1nc2c(ncn2COC(CO)CO)c(=O)[nH]1` the “activity change, negative = inhibition” value was -7.1%.
`N[C@@H](Cc1c[nH]c2ccc(O)cc12)C(=O)O` was tested, and the “activity change, negative = inhibition” value was -6.67%.
For `CCc1cccc2c3c([nH]c12)C(CC)(CC(=O)O)OCC3` (stereo not given), the “activity change, negative = inhibition” value was -6.88%.
`C[C@](N)(Cc1ccc(O)c(O)c1)C(=O)O` was tested, and the “activity change, negative = inhibition” value was -1.5%.
In the case of `COc1ccccc1OCC(O)CN1CCN(CC(=O)Nc2c(C)cccc2C)CC1` (stereo not given), the “activity change, negative = inhibition” value is reported as -6.04%.
For `COc1ccc2c(c1)c(CC(=O)O)c(C)n2C(=O)c1ccc(Cl)cc1`, the “activity change, negative = inhibition” value was -2.44%.
`Cn1ccc2cc3c(cc21)CCN3C(=O)Nc1cccnc1` was tested, and the “activity change, negative = inhibition” value was 4.83%.
In the case of `CC(C)Cc1ccc(C(C)C(=O)O)cc1` (stereo not given), the “activity change, negative = inhibition” value is reported as -6.86%.
With `CN1C2CCC1CC(OC(=O)C(CO)c1ccccc1)C2` (stereo not given) the Potency was “inactive”.
In the case of `CN1CCC(=C2c3ccccc3CC(=O)c3sccc32)CC1`, the “activity change, negative = inhibition” value is reported as -10.8%.
In the case of `CNCCCC12CCC(c3ccccc31)c1ccccc12`, the “activity change, negative = inhibition” value is reported as -7.25%.
For `Cc1cc(C(C)(C)C)c(O)c(C)c1CC1=NCCN1`, the “activity change, negative = inhibition” value was -9.42%.
`CC(CCc1ccc(O)cc1)NCCc1ccc(O)c(O)c1` (stereo not given) was tested, and the “activity change, negative = inhibition” value was -6.06%.
